In PubChem BioAssay (Tox21):
Activity calls are given as the source filed them. Entries that show only a call come without a potency. Calls come from the whole dose curve.

Target: Estrogen receptor (Homo sapiens) (UniProt P03372)
Test: qHTS assay to identify small molecule agonists of the estrogen receptor alpha (ER-alpha) signaling pathway in the presence of an antagonist (AID 1259383); note: nearly all actives have a fitted effect of over 15% in size
Conditions: VM7Luc4E2 cells, ERE-luciferase, +ICI-182,780, 22 h; series mostly up to 92.4 µM
From the text: National Center for Advancing Translational Sciences [NCATS] NIH Chemical Genomics Center [NCGC] U.S. Environmental Protection Agency [EPA] National Institutes of Environmental Health Sciences [NIEHS] National Toxicology Program [NTP] Assay overview: Estrogen receptor (ER), a member of nuclear hormone receptor plays an important role in development, metabolic homeostasis and reproduction. Two subtypes of ER, ER-alpha and ER-beta, have similar expression patterns with some uniqueness in both types. Endocrine disrupting chemicals (EDCs) and their interactions with steroid hormone receptors like ER causes disruption of normal endocrine function. Therefore, it is important to understand the effect of environmental chemicals in ER signaling pathway. For identifying ER agonists, VM7Luc4E2 cell line has been used in the current assay. VM7Luc4E2 cell line (provided by Denison MS, University of California) endogenously expresses full-length ER-alpha and is stably transfected with a plasmid containing four estrogen responsive elements (ERE) upstream of a luciferase reporter gene. This current screening for measuring luciferase reporter gene activity using VM7Luc4E2 cells against Tox21 10K library collection is a confirmation study on agonist mode screening in presence of ER-antagonist (ICI-182,780) at 10.0nM final concentration.
Assay Protocol Summary: VM7Luc4E2 cells were cultured in phenol red free assay medium containing 10% charcoal stripped FBS for 5 days prior to the assay. The cells were dispensed at 4,000 cells in 4uL of assay medium per well into white wall/solid-bottom 1536-well plates (Corning Life Sciences, Corning, NY) using a Multidrop Combi (Thermo Fisher Scientific Inc., Waltham, MA) dispenser. After the assay plates were incubated at 37C and 5% CO2 for 24hr, 1uL of 10.0nM (final concentration) ICI-182,780 or assay buffer was added using two separate tips of Flying Reagent Dispenser (FRD, Aurora Discovery, San Diego, CA). Then 23nL of compounds dissolved in DMSO at 15 concentrations and positive controls or DMSO only was transferred to the assay plates by a Pintool station (Wako, San Diego, CA). The assay plates were incubated at 37C and 5% CO2 for 22hr. For luciferase read, 4uL/well ONE-Glo reagent (Promega Corporation, Madison, WI) was added to each well using FRD and after 30min incubation at room temperature, luminescence signal was measured on ViewLux plate reader (PerkinElmer, Shelton, CT).
Potency is the fitted concentration of half-maximal effect.

Sequence of Estrogen receptor (Homo sapiens) (P03372 whole entry, looked up): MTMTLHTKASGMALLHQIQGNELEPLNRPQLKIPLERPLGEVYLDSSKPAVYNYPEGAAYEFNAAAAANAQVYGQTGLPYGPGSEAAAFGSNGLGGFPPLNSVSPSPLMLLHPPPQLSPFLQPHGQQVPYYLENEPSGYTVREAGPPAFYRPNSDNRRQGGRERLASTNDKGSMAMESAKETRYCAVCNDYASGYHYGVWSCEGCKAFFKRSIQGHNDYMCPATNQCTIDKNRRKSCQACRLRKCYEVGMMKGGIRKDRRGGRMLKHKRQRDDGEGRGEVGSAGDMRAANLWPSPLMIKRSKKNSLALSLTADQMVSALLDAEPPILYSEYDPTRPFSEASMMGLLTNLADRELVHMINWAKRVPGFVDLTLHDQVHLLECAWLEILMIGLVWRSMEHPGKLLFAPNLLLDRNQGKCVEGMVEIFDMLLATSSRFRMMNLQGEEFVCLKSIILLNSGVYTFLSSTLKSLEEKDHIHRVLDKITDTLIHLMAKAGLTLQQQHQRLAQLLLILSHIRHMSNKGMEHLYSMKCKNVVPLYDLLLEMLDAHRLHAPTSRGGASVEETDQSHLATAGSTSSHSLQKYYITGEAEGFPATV

**Q.** With `CC1=Nc2ccc3ccccc3c2C1(C)C` as the compound, how does the Potency read?
**A.** The Potency was “inactive”.

**Q.** For `O=C(Cn1ccnc1[N+](=O)[O-])NCCO`, which Potency is on record?
**A.** The Potency was “inactive”.

**Q.** How did the Potency turn out when `O=C1Cc2cc(Cl)ccc2N1` was run?
**A.** The Potency was “inactive”.

**Q.** `CC[N+](CC)(CCNC(=O)C(=O)NCC[N+](CC)(CC)Cc1ccccc1Cl)Cc1ccccc1Cl` was tested. Which Potency did it give?
**A.** Its Potency is “inactive”.

**Q.** Which Potency does the source give for `C[C@@H](CN(C)C)CN1c2ccccc2Sc2ccccc21` here?
**A.** Its Potency is “inactive”.

**Q.** How did the Potency turn out when `C/C=C\C/C=C/CCCCCCCCOC(C)=O` was run?
**A.** Its Potency is “inactive”.

**Q.** Which Potency does the source give for `CC(=O)Nc1cc(S(=O)(=O)O)cc2cc(S(=O)(=O)O)c(N=Nc3ccccc3)c(O)c12` here?
**A.** The Potency was “inactive”.

**Q.** How did the Potency turn out when `Cc1cc(O)c(C)c(C)c1O` was run?
**A.** The Potency was “inactive”.

**Q.** For `O=c1[nH]ncc2ccccc12`, which Potency is on record?
**A.** The Potency was “inactive”.

**Q.** For `CCN(CC)CCNC(=O)COc1ccc(OC)cc1`, which Potency is on record?
**A.** The Potency was “inactive”.

**Q.** `CC(C)COCC(CN(Cc1ccccc1)c1ccccc1)N1CCCC1` (stereo not given) was tested. Which Potency did it give?
**A.** Its Potency is “inactive”.

**Q.** `COc1cc(C(=O)NCCCCCC(=O)O)cc(OC)c1OC` was tested. Which Potency did it give?
**A.** The Potency was “inactive”.

**Q.** For `CO[C@]1(NC(=O)CSC(F)F)C(=O)N2C(C(=O)O)=C(CSc3nnnn3CCO)CO[C@H]21`, which Potency is on record?
**A.** Its Potency is “inactive”.

**Q.** `O=C1c2ccccc2C(=O)C1(O)O` was tested. Which Potency did it give?
**A.** Its Potency is “inactive”.

**Q.** With `CCCC(=O)C(=O)O` as the compound, how does the Potency read?
**A.** The Potency was “inactive”.

**Q.** `Nc1ccc(N=Nc2ccccc2)c(N)c1` was tested. Which Potency did it give?
**A.** The Potency was “inactive”.

**Q.** With `CN1C(C(=O)Nc2ccccn2)=C(O)c2sccc2S1(=O)=O` as the compound, how does the Potency read?
**A.** Its Potency is “inactive”.

**Q.** For `Oc1cc2c(cc1O)[C@H]1c3ccc(O)c(O)c3OC[C@@]1(O)C2`, which Potency is on record?
**A.** The Potency was “inactive”.

**Q.** Which Potency does the source give for `C=C(C)C(=O)OCCCCCCCCCCCCC` here?
**A.** Its Potency is “inactive”.

**Q.** For `CC=C(Cl)Cl`, which Potency is on record?
**A.** Its Potency is “inactive”.

**Q.** Which Potency does the source give for `O=[N+]([O-])c1ccc(O/N=C/c2cc(Br)c(O)c(Br)c2)c([N+](=O)[O-])c1` here?
**A.** The Potency was “inactive”.

**Q.** Which Potency does the source give for `COC(=O)CCS` here?
**A.** Its Potency is “inactive”.

**Q.** With `O=C1c2ccccc2C(=O)C1c1ccc(Br)cc1` as the compound, how does the Potency read?
**A.** The Potency was “inactive”.

**Q.** Which Potency does the source give for `CCC(C)COC(=O)CC(C)C` (stereo not given) here?
**A.** The Potency was “inactive”.

**Q.** Which Potency does the source give for `C=Cc1ccc(S(=O)(=O)O)cc1` here?
**A.** The Potency was “inactive”.

**Q.** Which Potency does the source give for `Cc1cc(C)c(N)cc1C` here?
**A.** The Potency was “inactive”.

**Q.** Which Potency does the source give for `Cc1cc2c(OCC(CNC(C)(C)C)OC(=O)c3ccccc3)cccc2[nH]1` (stereo not given) here?
**A.** Its Potency is “inactive”.

**Q.** How did the Potency turn out when `CN1C(=O)N(c2ccccc2Br)Cc2cnc(Nc3ccc4c(c3)OCC(CO)O4)nc21` (stereo not given) was run?
**A.** Its Potency is “inactive”.

**Q.** With `Oc1cccc(O)c1O` as the compound, how does the Potency read?
**A.** Its Potency is “inactive”.

**Q.** `CC(CC1c2ccccc2CCc2ccccc21)CN(C)C` (stereo not given) was tested. Which Potency did it give?
**A.** Its Potency is “inactive”.

**Q.** For `OC[C@H]1O[C@@H](n2cnc3c(=S)nc[nH]c32)[C@H](O)[C@@H]1O`, which Potency is on record?
**A.** The Potency was “inactive”.

**Q.** `CC(C)(O)c1ccc(CNC(=O)c2cccnc2Oc2ccc3nonc3c2)cc1` was tested. Which Potency did it give?
**A.** Its Potency is “inactive”.

**Q.** With `O=c1[nH]c2ccc(Cl)cc2o1` as the compound, how does the Potency read?
**A.** Its Potency is “inactive”.

**Q.** Which Potency does the source give for `O=C(/C=C/c1ccccc1)OCCc1ccccc1` here?
**A.** Its Potency is 3.44 µM (active).

**Q.** Which Potency does the source give for `Cc1ccc(Cl)c(Nc2ccccc2C(=O)O)c1Cl` here?
**A.** Its Potency is “inactive”.

**Q.** With `COc1cc(N)c(Cl)cc1C(=O)NC1CCN(CCCOc2ccc(F)cc2)CC1OC` (stereo not given) as the compound, how does the Potency read?
**A.** The Potency was “inactive”.

**Q.** For `O=C1c2ccccc2C(=O)N1CCc1noc(-c2ccc(CN3CCCCCC3)s2)n1`, which Potency is on record?
**A.** Its Potency is “inactive”.

**Q.** For `CN(C)CCC=C1c2ccccc2C=Cc2ccccc21`, which Potency is on record?
**A.** Its Potency is “inactive”.

**Q.** With `C[C@]1(Cn2ccnn2)[C@H](C(=O)O)N2C(=O)C[C@H]2S1(=O)=O` as the compound, how does the Potency read?
**A.** The Potency was “inactive”.

**Q.** `CCCCCCCC/C=C\CCCCCCCCCCCC(=O)O` was tested. Which Potency did it give?
**A.** The Potency was “inactive”.
